Compounds with a hit are over-represented: about 2.8% of the library has one in this group of screens.
EBV LMP1 NFkB: reduces LMP1-driven NF-kappaB luciferase signal; LMP1-induced NF-kappaB luciferase reporter cells, luminescence; AID 504558; actives 0.69% (n = 350,000); inhibition, % at 12.5 µM; in the data active means inhibition above about 41%; inconclusive means no clear call, values can overlap the other calls;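 further: 0% = neutral control wells and 100% = reference inhibitor control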
Peg3 prom inh: reduces Peg3 promoter-driven luciferase expression in HeLa | HeLa PEG-Prom luciferase reporter, luminescence, overnight | inhibition, % at 20 µM | actives 1.7% (n = 360,000);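 active means inhibition of at least 50% at 20 µM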
PAX8 inh HTS: inhibitors of PAX8 transcriptional activity in RMG-I cells; RMG-I TPO-luciferase reporter, SteadyGlo, 24 h; inhibition, % at 12.6 µM; actives 1.2% (n = 360,000); AID 652154;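 active means mean replicate inhibition at least 60% with every replicate also reaching 60%; inconclusive means only one of the two criteria is met; inactive means mean below 60% and not all replicates reaching 60%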;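 further: luciferase light reporting Pax8 driven TPO promoter activity; plate controls were median of neutral control wells for no effect and mitoxantrone controls for full effect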
Shn3 inh set2: Schnurri-3 reporter inhibition in Clone20 osteoblasts. Clone20 osteoblast Shn3 3'UTR firefly luciferase, 24 h. inhibition, % at 12.5 µM. actives 0.52% (n = 360,000);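 active means mean inhibition of at least 75% with every replicate also reaching 75%; inconclusive means mean inhibition at least 75% but some replicate below; inactive means mean inhibition below 75%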;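 further: 0% = median of neutral control wells and 100% = pilot-screen positive control compound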
MITF TRPM1 inh: MITF TRPM1 promoter inhibition in SK-MEL-5 cells | inhibition, % at 12.5 µM | actives 0.83% (n = 330,000) | SK-MEL-5 TRPM1 promoter luciferase, 24 h | AID 488899;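 active means mean inhibition across replicates of 60% or more, whatever share of single replicates reaches that level; inconclusive means some that reach 60%, reason not given; inactive means mean inhibition across replicates below 60%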
HIF-2a inh: blocks HIF-2a reporter activity. 786-0 RCC cells HIF-2a reporter, luciferase luminescence, overnight. inhibition, % at 18.8 µM. actives 0.72% (n = 360,000). AID 624352;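 active means inhibition of the luminescence signal of 40% or more relative to plate controls, in a single-dose primary screen at 18.75 µM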
Mdm2 MdmX conf: confirmation of inhibitors of human Mdm2/MdmX interaction, set 2; shares compounds with HIF-2a inh; actives 99% (n = 740); inhibition, % at 8 µM; SaOS-2 split-luciferase Mdm2/MdmX complementation, luminescence; AID 504601;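 active means mean inhibition of the luminescence signal across two replicates at or above 26 percent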
Target sequence (O15151 whole entry, looked up): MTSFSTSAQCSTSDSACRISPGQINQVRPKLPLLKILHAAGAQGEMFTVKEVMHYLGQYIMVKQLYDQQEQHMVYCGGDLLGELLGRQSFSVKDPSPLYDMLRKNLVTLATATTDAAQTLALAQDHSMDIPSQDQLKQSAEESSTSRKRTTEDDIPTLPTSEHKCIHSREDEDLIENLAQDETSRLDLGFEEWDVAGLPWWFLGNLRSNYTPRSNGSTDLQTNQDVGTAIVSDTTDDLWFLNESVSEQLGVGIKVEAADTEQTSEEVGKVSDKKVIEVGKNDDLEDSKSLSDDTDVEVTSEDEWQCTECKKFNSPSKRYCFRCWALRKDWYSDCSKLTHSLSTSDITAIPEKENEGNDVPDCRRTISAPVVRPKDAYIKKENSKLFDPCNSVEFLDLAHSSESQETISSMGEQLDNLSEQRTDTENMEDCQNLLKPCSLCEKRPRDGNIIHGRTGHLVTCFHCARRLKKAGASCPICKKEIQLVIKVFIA
Target sequence (Q00987 whole entry, looked up): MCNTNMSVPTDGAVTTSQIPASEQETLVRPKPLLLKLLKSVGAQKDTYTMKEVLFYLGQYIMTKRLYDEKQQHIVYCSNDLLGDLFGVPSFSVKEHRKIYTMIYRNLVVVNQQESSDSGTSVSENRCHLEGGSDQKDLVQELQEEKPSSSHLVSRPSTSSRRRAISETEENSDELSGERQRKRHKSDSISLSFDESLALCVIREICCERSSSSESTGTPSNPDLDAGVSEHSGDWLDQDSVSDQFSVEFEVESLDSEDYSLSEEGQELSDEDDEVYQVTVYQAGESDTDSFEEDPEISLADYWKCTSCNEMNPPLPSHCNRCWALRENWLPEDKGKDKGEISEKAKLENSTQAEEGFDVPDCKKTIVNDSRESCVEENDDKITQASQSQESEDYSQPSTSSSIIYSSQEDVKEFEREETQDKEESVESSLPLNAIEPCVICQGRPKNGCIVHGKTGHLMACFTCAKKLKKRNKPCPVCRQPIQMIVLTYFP
HIF-2a conf: HIF-2a inhibition, single concentration confirmation; shares compounds with HIF-2a inh; 786-0 RCC cells, HIF-2a luciferase reporter luminescence, overnight; inhibition, % at 18.8 µM; actives 56% (n = 1,800);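 active means mean inhibition across four replicates of at least 40 percent at the single tested concentration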
HIF-1a cs: counter-screen for HIF-2a inhibitors: HIF-1a inhibition in MiaPaCa-2 cells. inhibition, % at 18.8 µM. shares compounds with HIF-2a inh. actives 72% (n = 1,800). MiaPaCa-2 HIF-1a luciferase reporter, desferoxamine, overnight;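 active means mean inhibition of the reporter signal across four replicates at the single tested dose of 50% or more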
* marks the source's active call; other numbers are inactive results; ? = inconclusive; / = no result shown.

SMILES | EBV LMP1 NFkB | Peg3 prom inh | PAX8 inh HTS | Shn3 inh set2 | MITF TRPM1 inh | HIF-2a inh | HIF-2a conf | HIF-1a cs | others
CN1CCN(C(=O)C[C@H]2CC[C@@H]3[C@H](COC[C@@H](O)CN3S(=O)(=O)c3cccc(Cl)c3)O2)CC1 | / | / | -9.9 | / | / | / | / | /
COCC(=O)N1[C@H](CO)[C@H](c2ccccc2-c2ccccc2)[C@@H]1C#N | / | / | 16.4 | / | / | / | / | /
Cc1cccc(C(=O)Nc2ccc(C(=O)/C=C/c3cccnc3)cc2)c1 | 27.1 | 109.3* | -52.6 | 96.9* | 26.8 | 76.1* | -104.2 | 104.5*
Cc1ccc(NC(=O)c2cc(N3C(=O)C=CC3=O)ccc2N2CCOCC2)cc1Cl | 0.7 | 92.6* | 52.4 | 76.0 | 78.1* | 47.6* | 67.7* | 31.4
Cc1noc(C)c1S(=O)(=O)Nc1ccc2c(c1)C(=O)N([C@H](C)CO)C[C@H](C)[C@H](CN(C)Cc1ccc(C(F)(F)F)cc1)OCCCC[C@@H](C)O2 | / | / | -1.2 | / | / | / | / | /
CC(C)N(C[C@@H]1[C@@H](c2ccccc2)[C@H](CO)N1S(C)(=O)=O)C(=O)CN(C)C | / | / | 14.5 | / | / | / | / | /
Cc1ccc2c(c1)Oc1ccc(NC(=O)CCl)cc1C(=O)N2 | 4.8 | 99.8* | 58.3 | 18.9 | 90.5* | 77.4* | 72.3* | 102.7* | Mdm2 MdmX conf=103.2*
CO[C@H]1CN(C)C(=O)c2cc(NC(=O)NC(C)C)ccc2OC[C@H](C)N(C(=O)C2CCC2)C[C@H]1C | / | / | -5.4 | / | / | / | / | /
COc1ccc(-c2cc(=O)oc3c(C)c(O)ccc23)cc1 | -4.6 | 39.8 | 26.5 | -4.8 | -9.1 | 16.7 | / | / | Mdm2 MdmX conf=92.0*
Cc1csc(CNc2ncnc3ccc(-c4ccoc4)cc23)c1 | 38.2 | -21.3 | -8.6 | -3.4 | -11.5 | -2.4 | / | / | Mdm2 MdmX conf=87.0*
C[C@H](CO)N1C[C@H](C)[C@@H](CN(C)CC2CCCCC2)Oc2ccc(NS(=O)(=O)c3ccccc3)cc2CC1=O | / | / | 19.6 | / | / | / | / | /
COc1cc2c(OC(C)=O)c3c(c(-c4ccc5c(c4)OCO5)c2cc1OC)C(=O)OC3 | -75.0 | 78.4* | / | 81.2 | / | -46.4 | / | / | Mdm2 MdmX conf=88.2*
Cc1sc2ncnc(Sc3nnnn3-c3ccc(Cl)cc3)c2c1C | 5.4 | 88.5* | 75.1* | -23.4 | 73.1* | 41.4* | 1.2 | 102.0* | Mdm2 MdmX conf=102.7*
CCOCCCNC(=O)/C(C#N)=C/c1ccc(Cl)c([N+](=O)[O-])c1 | 57.5* | 105.0* | -3.5 | 0.3 | 89.1* | 92.1* | 21.8 | 101.7*
Cc1sc2ncnc(N3CCC(C(=O)Nc4cc(S(C)(=O)=O)ccc4Cl)CC3)c2c1C | 11.6 | 32.7 | 7.4 | 13.2 | -2.5 | 41.4* | -1.0 | 73.9*
CCSc1nnc(NC(=O)c2nc(S(=O)(=O)Cc3ccc(F)cc3)ncc2Cl)s1 | 5.5 | 107.0* | 6.6 | 95.8* | 40.3 | 87.9* | -29.3 | 96.7*
COc1ccc(NC(=O)Nc2cccc3c2O[C@H](CN(C)C(=O)NC2CCCCC2)[C@H](C)CN([C@H](C)CO)C3=O)cc1 | / | / | -9.0 | / | / | / | / | /
Cc1c(C)c2ccc(OCC(=O)N(C)C)c(C)c2oc1=O | -9.0 | -19.8 | / | -27.8 | -8.5 | -19.9 | / | /
CCOC(=O)C1CCCCN1C(=O)CCc1c(C)nc2cc(-c3ccccc3)nn2c1C (stereo not given) | 16.9 | -36.8 | -30.2 | 15.2 | / | 74.9* | 85.1* | 73.8*
Cc1cc(C)nc(SCc2ccc(C(=O)N/N=C/c3ccc(C(=O)O)cc3)cc2)n1 | -2.2 | -19.2 | 7.1 | -0.9 | -1.4 | 20.4 | / | /
COCCN(Cc1ccco1)C(=O)Cn1ncc2c(=O)oc3ccccc3c21 | 4.9 | 6.6 | 10.4 | 12.6 | -1.9 | 45.2* | -4.5 | 17.6
C[C@@H]1CCCCO[C@H](CN(C)Cc2ccc(C(=O)O)cc2)[C@@H](C)CN([C@H](C)CO)C(=O)c2cc(NS(=O)(=O)c3cccs3)ccc2O1 | / | / | 5.5 | / | / | / | / | /
Cc1cccc(C2(c3cccc(C)c3)CC2C(=O)Nc2ccc([N+](=O)[O-])cc2O)c1 (stereo not given) | 39.1 | 53.7* | 94.7* | 73.3 | 66.3* | 21.9 | / | / | Mdm2 MdmX conf=100.2*
O=C(C[C@@H]1CC[C@@H]2[C@H](COC[C@@H](O)CN2Cc2ccccc2)O1)NCc1ccccc1Cl | / | / | -2.6 | / | / | / | / | /
Nc1nonc1-n1nnc(C(=O)N/N=C/c2cccc(O)c2)c1CN1CCCC1 | 6.0 | 9.6 | -14.2 | 0.3 | 3.5 | 17.1 | / | /
SMILES | EBV LMP1 NFkB | Peg3 prom inh | PAX8 inh HTS | Shn3 inh set2 | MITF TRPM1 inh | HIF-2a inh | HIF-2a conf | HIF-1a cs | others
Cc1ccccc1-n1nnnc1Sc1nnnn1-c1ccccc1 | 55.4* | 108.8* | / | 0.5 | 78.4* | 49.0* | -14.6 | 100.3* | Mdm2 MdmX conf=103.7*
C=CC(=O)Nc1cccc(Oc2ncnc3[nH]cc(-c4cnc5ccccc5c4)c23)c1 | 12.3 | 42.4 | 46.9 | 32.1 | 30.8 | 13.6 | / | / | Mdm2 MdmX conf=100.0*
CCC(=O)Nc1cccc(C(=O)/C=C/c2cc(Br)ccc2OC)c1 | 66.8* | 103.6* | / | -14.4 | 91.0* | 83.8* | 84.2* | 105.7* | Mdm2 MdmX conf=102.7*
CCCN1[C@H](C(=O)NC2Cc3ccccc3C2)[C@@H](CO)[C@@H]2Cn3c(ccc(C4=CCCCC4)c3=O)[C@@H]21 | / | / | 25.3 | / | / | / | / | /
C[C@H](CO)N1C[C@H](C)[C@H](CN(C)C(=O)c2ccncc2)OCCCC[C@H](C)Oc2ccc(NS(=O)(=O)c3ccccc3)cc2C1=O | / | / | -5.2 | / | / | / | / | /
COCCn1c(C)cc(C(=O)COC(=O)c2n[nH]c3ccccc23)c1C | 55.4* | -10.1 | 13.9 | 26.7 | -2.3 | 47.4* | 44.9* | 30.9
COc1ccc(NC(=O)C(Cl)=C(Cl)Cl)cn1 | 3.2 | 14.9 | 52.4 | 9.0 | -14.7 | -10.4 | / | /
O=C(NCCC1CCCCN1S(=O)(=O)c1ccc(F)cc1)C(=O)NCc1ccncc1 (stereo not given) | 1.8 | 23.0 | 68.7* | 8.1 | 13.4 | 43.1* | -3.4 | 31.0
COc1ccc(Nc2cc(C)nc3ccc(OC)cc23)cc1 | -8.0 | 8.4 | -0.2 | -37.0 | 4.4 | 41.8* | 17.0 | 56.8*
CC(=O)Nc1cccc(C(=O)/C=C/c2ccc(Br)cc2)c1 | 4.1 | 101.4* | 34.7 | 9.5 | 39.1 | 91.7* | 15.9 | 105.5* | Mdm2 MdmX conf=103.2*
COc1ccc2nc(C)cc(N/N=C/c3ccc(F)cc3)c2c1 | -6.6 | 102.5* | 33.1 | 54.1 | 85.5* | 86.6* | / | / | Mdm2 MdmX conf=103.0*
CC(C)(C)[C@H](N)C(=O)N[C@H]1CCC2C3CC=C4C[C@@H](O)CC[C@]4(C)C3CC[C@@]21C (stereo not given in full) | -95.2 | 96.0* | 95.1* | 12.1 | 76.1* | 93.7* | 7.2 | 104.7* | Mdm2 MdmX conf=103.2*
Cc1ccc(CN2CCC(C(=O)Nc3cccc(-c4cccc(F)c4)c3)CC2)o1 | 3.3 | 12.1 | -2.8 | 14.7 | -1.0 | 14.9 | / | /

Source: PubChem (several laboratories)
